Hit rate of the full screen: of about 350,000 compounds, about 31,000 (8.9%) were called active. A call without a number means that no potency is given here. Not shown: some 15% with an inconclusive outcome. The call rests on the fitted dose curve; in most records, active means well fitted inhibition curve with a large enough effect; inconclusive means small, poorly fitted or top-dose-only effect; inactive means no such curve, though single readings can be large or run the other way. For the sample, actives were picked, then their nearest neighbours and some compounds at random.
target: Histone-lysine N-methyltransferase EHMT2 (Homo sapiens) (UniProt Q96KQ7); experiment: qHTS Assay for Inhibitors of Histone Lysine Methyltransferase G9a; conditions: G9a H3K9 monomethylation, AlphaScreen, 2 h; series mostly up to 59 µM; further: nearly all actives have a fitted effect of over 75% in size
Sequence (Q96KQ7 913-1193 limits assumed): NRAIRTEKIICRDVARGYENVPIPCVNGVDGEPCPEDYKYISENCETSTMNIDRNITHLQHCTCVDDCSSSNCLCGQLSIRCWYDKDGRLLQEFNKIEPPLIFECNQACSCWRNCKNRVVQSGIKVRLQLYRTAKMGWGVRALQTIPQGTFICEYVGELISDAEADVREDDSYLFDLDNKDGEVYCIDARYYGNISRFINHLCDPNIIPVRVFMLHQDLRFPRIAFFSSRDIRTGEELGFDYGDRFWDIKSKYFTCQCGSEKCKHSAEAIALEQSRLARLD
From the text: Methylated lysines, on the N-terminal tails of histone proteins serve as epigenetic markers to recruit factors that can then modify local chromatin structure to lead to functional consequences. G9a and other members of the SUV39 family of the SET domain-containing superfamily of histone lysine methyltransferases (HMT) have been identified to specifically methylate Lys9 of histone H3 (H3K9). G9a catalyzes the mono- and di-methylation of H3K9 in mammalian euchromatic regions, where the resulting H3K9me2 is indicative of transcriptional repression. […] The inhibition of G9a will result in transcriptional activation and work synergistically with DNA methyltransferase and histone deacetylase inhibitors, to kill cancer cells. This qHTS assay for identification of G9a inhibitors is a chemiluminescence based AlphaScreen (PerkinElmer). Methylation of biotinylated-histone peptide is measured through specific antibody-based detection, in conjunction with streptavidin-coated donor and anti-IgG antibody-coated acceptor beads. The method is particularly well suited for detection of inhibitors acting by the desired histone peptide competitive mechanism and is applicable to testing other HMTs. Although AlphaScreen has significant advantages with its utility in a variety of epigenetic target assays, the primary screening data provided in this deposition should be used with caution due to the prevalence of screening artifacts. An AlphaScreen counterscreen is highly recommended to be run against any putative actives to eliminate non specific artifacts. Alternatively, one can use other AlphaScreen assays in PubChem to filter out promiscuous hits. Quinn et al. A chemiluminescence-based method for identification of histone lysine methyltransferase inhibitors. Mol Biosyst 6(5): 782-8. 2010. PMID: 20567762 [2] Baell,Holloway. New substructure filters for removal of pan assay interference compounds (PAINS) from screening libraries and for their exclusion in bioassays. J Med Chem. 53(7):2719-40. 2010. PMID: 20131845 NIH Molecular Libraries Probe Production Network [MLPCN] NIH Chemical Genomics Center [NCGC] Structural Genomics Consortium (SGC) NIH Grant: 5U54 MH084681-02
To each well of a 1,536w plate, 2ul of HMT enzyme (final 20nM) were added, using a nanoliter dispenser. The G9a- and GLP-inhibitor BIX-01294 (CID: 25150857) are used as an intraplate control, with a 16-point titration in duplicate. A Kalypsys pin-tool transferred 23nl of library compound solution in DMSO to each well. Following a 15 min incubation of enzyme with compounds at room temperature, 1ul mixture of b-H3K9 peptide substrate (final 500nM) and SAM cofactor (final 20uM) were added. Reactions were allowed to proceed at room temperature for 2 hours. Methylated b-H3K9 peptide product was detected with 0.5 ug/mL rabbit polyclonal anti-monomethyl histone H3K9 antibody (Abcam Inc., Cambridge, MA) and 20 ug/mL each streptavidin-coated donor and anti-rabbit IgG acceptor AlphaScreen beads. Antibody and beads were added in a 1ul dispense, for a final volume of 4ul, and plates were incubated, protected from the light, for 10 min at room temperature. Microplates were then read on an EnVision multilabel plate reader using the 1,536 plate HTS AlphaScreen aperture (excitation time 80 ms, measurement time 240 ms).
Potency means the concentration at half of the fitted maximal effect.

| SMILES | Potency | activity, negative = inhibition |
| --- | --- | --- |
| CC(C)(C)c1ccc(CN2C(=O)c3ccccc3S2(=O)=O)cc1 | inactive |  |
| COc1cccc(NCCC(=O)c2cccc([N+](=O)[O-])c2)c1 | 35.5 µM (active) |  |
| CCOc1ccc(-c2cc3c(=O)n(CC(=O)NCc4ccc(OC)cc4)ccn3n2)cc1 |  | 0.34% [at 12.7 µM] (inactive) |
| O=C(Cc1ccc(F)cc1)N/N=C/c1ccc2c(c1)OCO2 | inactive |  |
| Cc1c(C)n(Cc2ccc(Cl)cc2)c2ccc(C(=O)NCCCN3CCOCC3)cc12 | 44.7 µM (active) |  |
| O=[N+]([O-])c1ccc(N2CCN(CC(O)COc3ccccc3)CC2)cc1 (stereo unspecified) | inactive |  |
| CCc1cccc(C)c1NC(=O)COC(=O)CC1CCCC1 | inactive |  |
| Cc1c(C(=O)NCC(c2ccco2)N2CCCC2)oc2ccc(Cl)cc12 (stereo unspecified) | inactive |  |
| CCCCN(C1CCS(=O)(=O)C1)S(=O)(=O)c1ccc(C(C)C)cc1 (stereo unspecified) | inactive |  |
| COc1cc(Nc2nc3ccc(Cl)cc3n3cnnc23)cc(OC)c1OC | inactive |  |
| COc1ccc(C(=O)OCC(=O)c2ccc(Cl)s2)c(OC)c1OC | inactive |  |
| Cn1cccc1C(=O)NNC(=O)COc1ccc(Br)cc1 |  | 4.95% [at 0.501 µM] (inactive) |
| Cc1ccc(C(C(=O)NCc2ccco2)N(CC2CCCO2)C(=O)Cn2nnc3ccccc32)cc1 (stereo unspecified) | inactive |  |
| COc1ccc(NC(=O)Cn2c(=O)n(Cc3ccc(C(=O)NCc4ccccc4Cl)cc3)c(=O)c3ccccc32)cc1 | inactive |  |
| CCOc1ccc(C2C(C(=O)Nc3ccc(Cl)cc3)=C(C)Nc3nc(C(F)(F)F)nn32)cc1 (stereo unspecified) | inactive |  |
| CC(=O)OCCN(CCCn1c(-c2ccncc2)nc2ccccc21)c1nc(-c2ccc(C)cc2)cs1 | 56.2 µM (active) |  |

| SMILES | Potency | activity, negative = inhibition |
| --- | --- | --- |
| COc1cc(OC)c(OC)cc1/C=C/c1nc2cc3ccccc3cc2c(=O)n1-c1ccc(F)c(Cl)c1 | inactive |  |
| CCN(CC)c1ccc(NC(=O)CN2C(=O)c3cccnc3Oc3ccc(Cl)cc32)c(C)c1 | 2.82 µM (active) |  |
| CC1=C(c2ccc(F)cc2)S(=O)(=O)N=C1N1CCC(C(=O)NCCc2ccccc2C)CC1 | inactive |  |
| COc1ccccc1-n1c(=S)[nH]c2c(sc(=S)n2-c2ccc(C)cc2C)c1=O | 7.94 µM (active) |  |
| Cc1ccc2nc(-c3ccc(O)cc3)c(Nc3ccc4c(c3)OCO4)n2c1 | 3.55 µM (active) |  |
| O=C(Oc1ccc([N+](=O)[O-])cc1)c1ccc2ccccc2n1 | 12.6 µM (active) |  |
| O=C(c1ccc(F)cc1)N1CCCC(C(=O)N2CCCCC2)C1 (stereo unspecified) | inactive |  |
| Cc1cc(C)cc(NC(=O)CCCc2nc(-c3ccccc3Cl)no2)c1 | inactive |  |
| CC(C#N)(NC(=O)CN1CCN(S(=O)(=O)c2cc(C(F)(F)F)ccc2Cl)CC1)C1CC1 (stereo unspecified) | inactive |  |
| CCOc1ccc(CNC(=O)c2ccc3nc(CC)c(CC)nc3c2)cc1OC | inactive |  |
| Brc1ccc(-c2nnc(-c3ccccc3)o2)o1 | inactive |  |
| COc1cccc(-n2cc3c(c2-c2ccccc2)c(=O)n(C)c(=O)n3C)c1 | 25.1 µM (active) |  |
| COc1ccc(OCC(O)CNC(=O)Nc2ccc(Cl)cc2)cc1 (stereo unspecified) | inactive |  |
| CCOC(=O)c1cccc(NS(=O)(=O)c2cc(-c3cnc(C)o3)ccc2OC)c1 | inactive |  |
| COc1ccc(C(=O)Nc2onc3c2CCCC3)cc1 | inactive |  |

Source: PubChem BioAssay AID504332 (National Center for Advancing Translational Sciences (NCATS), 2011)
